Consider 35 molecules from ChEMBL document CHEMBL2218924, “A broad activity screen in support of a chemogenomic map for kinase signalling research and drug discovery” (Biochem J, 2013).

Test [1] addresses G protein-coupled receptor kinase 5 (Homo sapiens) (UniProt P34947). Particulars: at 1 µM.
The target of test [2] is Vascular endothelial growth factor receptor 3 (Homo sapiens) (UniProt P35916). Particulars: at 10 µM.
Test [3] concerns the target Macrophage colony-stimulating factor 1 receptor (Homo sapiens) (UniProt P07333). Particulars: at 1 µM.
Test [4] has the same target. The note with it: at 10 µM.
Test [5] concerns the target Tyrosine-protein kinase Fyn (Homo sapiens) (UniProt P06241). Particulars: at 1 µM.
Test [6] shares this target. Particulars: at 10 µM.
The target in test [7] is T1, Mitogen-activated protein kinase kinase kinase kinase 2 (Homo sapiens) (UniProt Q12851).
T1 sequence (whole entry): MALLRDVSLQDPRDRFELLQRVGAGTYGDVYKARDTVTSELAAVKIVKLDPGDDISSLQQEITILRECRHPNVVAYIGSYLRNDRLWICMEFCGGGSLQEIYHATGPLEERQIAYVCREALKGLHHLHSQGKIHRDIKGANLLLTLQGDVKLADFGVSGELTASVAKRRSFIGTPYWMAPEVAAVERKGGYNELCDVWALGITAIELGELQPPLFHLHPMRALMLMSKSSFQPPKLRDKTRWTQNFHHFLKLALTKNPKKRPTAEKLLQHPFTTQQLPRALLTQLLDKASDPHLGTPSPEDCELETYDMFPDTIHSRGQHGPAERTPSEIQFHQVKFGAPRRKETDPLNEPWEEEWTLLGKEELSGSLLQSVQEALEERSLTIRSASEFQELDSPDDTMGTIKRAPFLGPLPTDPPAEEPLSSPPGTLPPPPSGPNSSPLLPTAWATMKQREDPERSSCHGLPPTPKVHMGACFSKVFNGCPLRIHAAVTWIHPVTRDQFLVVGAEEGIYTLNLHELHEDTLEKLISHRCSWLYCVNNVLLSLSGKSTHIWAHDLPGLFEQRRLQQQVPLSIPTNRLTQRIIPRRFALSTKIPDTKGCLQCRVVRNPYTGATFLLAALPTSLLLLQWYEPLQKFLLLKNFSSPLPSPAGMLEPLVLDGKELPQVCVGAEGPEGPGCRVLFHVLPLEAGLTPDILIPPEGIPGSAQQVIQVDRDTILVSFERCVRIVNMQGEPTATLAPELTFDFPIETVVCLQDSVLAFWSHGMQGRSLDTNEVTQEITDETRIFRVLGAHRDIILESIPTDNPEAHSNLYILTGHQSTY
Particulars: at 1 µM.

The target in test [8] is T1, Mitogen-activated protein kinase kinase kinase kinase 2 (Homo sapiens). The note with it: at 10 µM.
Test [9] deals with G protein-coupled receptor kinase 5 (Homo sapiens) (UniProt P34947). The note with it: at 10 µM.
The target of test [10] is G protein-coupled receptor kinase 6 (Homo sapiens) (UniProt P43250). Particulars: at 1 µM.
Chain of G protein-coupled receptor kinase 6 (Homo sapiens) (P43250 whole entry, looked up): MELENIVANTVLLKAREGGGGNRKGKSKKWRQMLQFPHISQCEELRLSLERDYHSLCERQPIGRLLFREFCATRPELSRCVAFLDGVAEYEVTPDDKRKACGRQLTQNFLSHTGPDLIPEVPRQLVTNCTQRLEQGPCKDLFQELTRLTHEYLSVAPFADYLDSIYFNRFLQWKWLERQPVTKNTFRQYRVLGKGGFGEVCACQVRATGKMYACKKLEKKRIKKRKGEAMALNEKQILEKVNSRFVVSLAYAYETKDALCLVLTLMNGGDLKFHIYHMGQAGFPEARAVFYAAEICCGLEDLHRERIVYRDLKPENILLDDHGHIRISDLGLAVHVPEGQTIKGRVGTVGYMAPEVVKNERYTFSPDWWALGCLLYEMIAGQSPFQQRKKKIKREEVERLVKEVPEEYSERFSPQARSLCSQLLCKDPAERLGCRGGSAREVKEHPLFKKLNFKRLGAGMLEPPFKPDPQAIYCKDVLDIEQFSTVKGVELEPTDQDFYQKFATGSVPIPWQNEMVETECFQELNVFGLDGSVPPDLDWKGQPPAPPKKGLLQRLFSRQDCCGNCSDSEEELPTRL
The target is the same in test [11]. Particulars: at 10 µM.
Test [12] concerns the target T2, Rhodopsin kinase GRK7 (Homo sapiens) (UniProt Q8WTQ7).
T2 sequence (whole entry): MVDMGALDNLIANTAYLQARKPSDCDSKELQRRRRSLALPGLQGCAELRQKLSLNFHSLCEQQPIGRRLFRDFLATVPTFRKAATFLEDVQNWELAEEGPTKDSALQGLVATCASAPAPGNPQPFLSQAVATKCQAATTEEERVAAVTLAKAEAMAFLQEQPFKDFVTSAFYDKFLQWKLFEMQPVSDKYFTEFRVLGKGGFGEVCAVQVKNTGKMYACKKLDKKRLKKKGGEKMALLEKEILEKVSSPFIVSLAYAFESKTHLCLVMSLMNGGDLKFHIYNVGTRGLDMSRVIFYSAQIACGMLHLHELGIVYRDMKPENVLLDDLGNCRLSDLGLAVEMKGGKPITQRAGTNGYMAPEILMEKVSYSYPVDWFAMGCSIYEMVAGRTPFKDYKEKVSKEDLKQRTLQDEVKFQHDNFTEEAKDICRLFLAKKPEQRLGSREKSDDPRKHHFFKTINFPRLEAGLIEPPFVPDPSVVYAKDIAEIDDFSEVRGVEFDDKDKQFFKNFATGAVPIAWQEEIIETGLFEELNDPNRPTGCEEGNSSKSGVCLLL
Particulars: at 1 µM.

Test [13] concerns the target T2, Rhodopsin kinase GRK7 (Homo sapiens). Particulars: at 10 µM.
Test [14] concerns the target Glycogen synthase kinase-3 alpha (Homo sapiens) (UniProt P49840). Particulars: at 1 µM.
Test [15] shares this target. Particulars: at 10 µM.
Test [16] concerns the target Glycogen synthase kinase-3 beta (Homo sapiens) (UniProt P49841). Particulars: at 10 µM.
The target in test [17] is Homeodomain-interacting protein kinase 1 (Homo sapiens) (UniProt Q86Z02). Particulars: at 1 µM.
Chain of Homeodomain-interacting protein kinase 1 (Homo sapiens) (Q86Z02 whole entry, looked up): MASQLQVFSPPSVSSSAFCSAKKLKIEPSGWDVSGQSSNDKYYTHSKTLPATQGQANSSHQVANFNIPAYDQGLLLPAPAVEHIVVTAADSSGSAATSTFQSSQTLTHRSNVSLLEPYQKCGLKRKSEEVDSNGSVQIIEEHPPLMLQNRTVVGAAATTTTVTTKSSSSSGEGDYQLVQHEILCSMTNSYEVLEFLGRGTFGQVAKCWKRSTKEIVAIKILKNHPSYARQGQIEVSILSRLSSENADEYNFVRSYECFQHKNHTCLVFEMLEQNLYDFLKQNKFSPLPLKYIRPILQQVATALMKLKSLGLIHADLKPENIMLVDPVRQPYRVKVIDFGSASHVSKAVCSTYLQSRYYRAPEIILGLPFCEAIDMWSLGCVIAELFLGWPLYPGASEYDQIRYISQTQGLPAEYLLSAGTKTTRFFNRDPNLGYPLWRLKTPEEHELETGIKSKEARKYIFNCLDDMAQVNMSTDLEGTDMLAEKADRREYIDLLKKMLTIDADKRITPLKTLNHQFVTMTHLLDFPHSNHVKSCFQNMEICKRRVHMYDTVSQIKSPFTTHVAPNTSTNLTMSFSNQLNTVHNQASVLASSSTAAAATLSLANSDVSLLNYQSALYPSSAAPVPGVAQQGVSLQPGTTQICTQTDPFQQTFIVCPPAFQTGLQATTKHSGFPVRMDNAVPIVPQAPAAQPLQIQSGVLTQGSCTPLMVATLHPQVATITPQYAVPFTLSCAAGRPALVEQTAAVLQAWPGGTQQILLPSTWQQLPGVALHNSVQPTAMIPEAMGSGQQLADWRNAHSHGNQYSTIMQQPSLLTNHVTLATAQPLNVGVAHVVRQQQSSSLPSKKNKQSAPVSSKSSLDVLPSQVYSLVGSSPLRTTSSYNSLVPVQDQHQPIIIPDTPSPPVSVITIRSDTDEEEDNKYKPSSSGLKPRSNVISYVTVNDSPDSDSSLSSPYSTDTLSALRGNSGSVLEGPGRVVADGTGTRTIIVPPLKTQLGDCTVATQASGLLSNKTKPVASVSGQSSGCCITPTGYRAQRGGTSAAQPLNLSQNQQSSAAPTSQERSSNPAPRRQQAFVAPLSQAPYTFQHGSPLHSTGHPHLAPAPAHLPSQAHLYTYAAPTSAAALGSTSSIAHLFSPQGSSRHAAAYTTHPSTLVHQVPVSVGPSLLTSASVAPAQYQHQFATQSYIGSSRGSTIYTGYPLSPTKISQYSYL
The target is the same in test [18]. The note with it: at 10 µM.
Test [19] concerns the target Homeodomain-interacting protein kinase 2 (Homo sapiens) (UniProt Q9H2X6). Particulars: at 1 µM.
Test [20] addresses Glycogen synthase kinase-3 beta (Homo sapiens) (UniProt P49841). Particulars: at 1 µM.

Chain of Macrophage colony-stimulating factor 1 receptor (Homo sapiens) (P07333 whole entry): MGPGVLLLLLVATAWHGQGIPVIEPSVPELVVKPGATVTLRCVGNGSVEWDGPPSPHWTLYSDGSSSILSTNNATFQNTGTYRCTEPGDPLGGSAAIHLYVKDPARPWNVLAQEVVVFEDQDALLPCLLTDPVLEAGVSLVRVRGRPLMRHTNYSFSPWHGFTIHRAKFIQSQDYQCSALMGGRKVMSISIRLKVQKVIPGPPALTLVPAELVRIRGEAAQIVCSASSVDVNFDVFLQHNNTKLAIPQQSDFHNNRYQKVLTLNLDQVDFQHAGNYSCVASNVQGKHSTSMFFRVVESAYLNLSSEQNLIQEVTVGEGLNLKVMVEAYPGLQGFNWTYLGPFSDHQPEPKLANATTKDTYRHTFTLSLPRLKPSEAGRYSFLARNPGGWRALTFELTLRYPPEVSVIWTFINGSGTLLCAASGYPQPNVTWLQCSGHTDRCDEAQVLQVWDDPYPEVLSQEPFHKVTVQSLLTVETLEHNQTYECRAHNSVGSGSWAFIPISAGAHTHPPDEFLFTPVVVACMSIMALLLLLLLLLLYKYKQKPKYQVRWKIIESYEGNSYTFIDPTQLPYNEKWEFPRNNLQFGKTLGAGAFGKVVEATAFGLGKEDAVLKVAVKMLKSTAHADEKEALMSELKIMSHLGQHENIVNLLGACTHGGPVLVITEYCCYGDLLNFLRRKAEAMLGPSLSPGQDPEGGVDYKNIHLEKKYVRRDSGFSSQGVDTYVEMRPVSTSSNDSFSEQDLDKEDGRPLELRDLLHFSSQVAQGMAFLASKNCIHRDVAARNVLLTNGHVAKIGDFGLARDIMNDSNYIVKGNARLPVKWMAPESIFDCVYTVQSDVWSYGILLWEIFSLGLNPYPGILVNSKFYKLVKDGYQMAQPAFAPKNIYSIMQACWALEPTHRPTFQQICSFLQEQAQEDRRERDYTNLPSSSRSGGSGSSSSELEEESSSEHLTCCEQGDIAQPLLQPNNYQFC
Chain of Vascular endothelial growth factor receptor 3 (Homo sapiens) (P35916 whole entry): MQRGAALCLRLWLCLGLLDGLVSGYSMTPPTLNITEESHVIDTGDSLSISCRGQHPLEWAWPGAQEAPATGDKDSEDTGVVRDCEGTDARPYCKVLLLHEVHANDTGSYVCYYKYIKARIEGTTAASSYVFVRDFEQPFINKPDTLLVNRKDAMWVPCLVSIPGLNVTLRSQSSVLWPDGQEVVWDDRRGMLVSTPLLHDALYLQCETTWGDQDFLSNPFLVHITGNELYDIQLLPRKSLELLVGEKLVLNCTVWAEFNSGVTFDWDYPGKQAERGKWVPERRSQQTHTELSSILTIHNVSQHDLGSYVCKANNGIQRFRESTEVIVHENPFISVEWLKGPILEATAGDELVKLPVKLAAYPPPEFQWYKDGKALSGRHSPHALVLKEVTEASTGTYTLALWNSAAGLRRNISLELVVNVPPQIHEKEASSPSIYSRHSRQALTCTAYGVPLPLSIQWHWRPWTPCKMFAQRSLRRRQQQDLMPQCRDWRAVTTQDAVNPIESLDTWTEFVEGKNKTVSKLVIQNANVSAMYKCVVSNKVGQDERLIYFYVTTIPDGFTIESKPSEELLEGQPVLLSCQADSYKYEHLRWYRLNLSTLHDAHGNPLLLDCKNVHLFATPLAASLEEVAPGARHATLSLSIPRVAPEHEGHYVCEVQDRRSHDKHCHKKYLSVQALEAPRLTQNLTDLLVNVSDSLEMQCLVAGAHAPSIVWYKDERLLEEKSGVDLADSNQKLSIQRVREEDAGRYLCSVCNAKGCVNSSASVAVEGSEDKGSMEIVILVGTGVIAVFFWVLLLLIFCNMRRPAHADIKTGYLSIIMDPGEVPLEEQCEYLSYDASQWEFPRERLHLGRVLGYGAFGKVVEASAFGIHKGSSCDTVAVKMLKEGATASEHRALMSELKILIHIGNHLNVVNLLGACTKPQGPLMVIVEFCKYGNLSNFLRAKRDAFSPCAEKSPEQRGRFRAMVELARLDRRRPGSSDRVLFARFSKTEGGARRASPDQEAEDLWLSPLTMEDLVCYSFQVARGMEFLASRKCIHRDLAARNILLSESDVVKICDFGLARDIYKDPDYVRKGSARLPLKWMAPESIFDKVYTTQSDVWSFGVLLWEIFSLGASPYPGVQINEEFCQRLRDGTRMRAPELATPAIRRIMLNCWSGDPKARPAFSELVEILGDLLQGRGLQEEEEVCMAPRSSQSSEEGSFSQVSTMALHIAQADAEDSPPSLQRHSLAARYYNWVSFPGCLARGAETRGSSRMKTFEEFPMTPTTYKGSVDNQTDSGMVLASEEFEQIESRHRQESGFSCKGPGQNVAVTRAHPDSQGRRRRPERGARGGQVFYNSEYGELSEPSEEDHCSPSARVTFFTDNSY
Chain of Tyrosine-protein kinase Fyn (Homo sapiens) (P06241 2-537 limits assumed): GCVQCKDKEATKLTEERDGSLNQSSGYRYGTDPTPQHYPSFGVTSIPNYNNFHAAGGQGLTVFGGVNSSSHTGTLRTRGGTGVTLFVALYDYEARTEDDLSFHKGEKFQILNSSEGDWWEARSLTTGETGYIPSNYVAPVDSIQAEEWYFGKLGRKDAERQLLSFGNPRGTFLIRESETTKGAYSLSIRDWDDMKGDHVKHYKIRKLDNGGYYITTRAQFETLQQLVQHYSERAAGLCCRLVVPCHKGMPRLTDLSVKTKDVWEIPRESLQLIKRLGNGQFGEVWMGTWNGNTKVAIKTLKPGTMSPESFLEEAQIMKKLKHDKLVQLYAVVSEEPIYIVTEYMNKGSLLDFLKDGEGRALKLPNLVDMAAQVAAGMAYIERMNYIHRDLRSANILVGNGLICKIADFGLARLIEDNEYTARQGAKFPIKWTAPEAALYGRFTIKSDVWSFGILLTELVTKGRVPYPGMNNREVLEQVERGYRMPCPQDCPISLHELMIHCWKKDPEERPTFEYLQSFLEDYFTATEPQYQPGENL
Chain of Glycogen synthase kinase-3 beta (Homo sapiens) (P49841 whole entry, looked up): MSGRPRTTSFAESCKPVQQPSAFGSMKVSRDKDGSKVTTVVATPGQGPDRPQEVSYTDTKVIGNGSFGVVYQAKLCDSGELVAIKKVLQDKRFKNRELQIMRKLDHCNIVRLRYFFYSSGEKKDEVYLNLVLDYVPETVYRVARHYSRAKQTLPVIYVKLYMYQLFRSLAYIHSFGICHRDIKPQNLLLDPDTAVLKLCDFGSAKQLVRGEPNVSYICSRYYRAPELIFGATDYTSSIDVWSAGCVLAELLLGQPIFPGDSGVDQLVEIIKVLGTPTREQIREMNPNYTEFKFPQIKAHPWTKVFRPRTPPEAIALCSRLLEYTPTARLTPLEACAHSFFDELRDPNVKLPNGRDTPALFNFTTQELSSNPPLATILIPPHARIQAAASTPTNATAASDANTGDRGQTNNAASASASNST

Regarding `CCCCc1c(-c2ccc(OC)cc2)[nH]c2nccnc12`, the residual activity in test [1] turned out to be 88%.
Turning to `C[S+]([O-])c1ccc(-c2nc(-c3ccc(F)cc3)c(-c3ccncc3)[nH]2)cc1` (centres undefined), the residual activity was determined as 42% in [2]; 109% in [3]; 52% in [4]; 76% in test [5]; 35% in test [6]; 104% in [7]. The residual activity in test [8] worked out at 100%; in test [1] it was 109%; in test [9] it was 104%; in test [10], 107%; in test [11], 102%; in test [12] it was 109%. Besides, the residual activity is 108% in [13]; 86% in test [14]; 49% in [15]; 34% in test [16]; 102% in test [17]; 97% in [18]. Moreover, the residual activity in [19] came to 110%.
As for `CC(C)[C@H](CO)Nc1nc(Nc2cccc(Cl)c2)c2ncn(C(C)C)c2n1`, the residual activity in test [2] is 3%; in test [3], 70%; in test [4], 34%; in test [5] it was 4%; in test [6], -1%; in test [7] it was 75%. Further, the residual activity was found to be 23% in [8]; 97% in test [1]; 82% in test [9]; 95% in test [12]; 44% in test [13]; 134% in test [20]. The residual activity in test [16] amounted to 57%; in test [17] it was 97%; in [18], 49%; in [19], 88%.
With `O=[N+]([O-])/C=C/c1ccc2c(c1)OCO2`, the residual activity was 95% in [2]; 87% in test [3]; 100% in test [4]; 105% in test [5]; 92% in test [6]; 92% in test [7]. The residual activity in [8] was 86%; in test [1], 106%; in test [9], 91%; in [10] it was 105%; in test [11], 89%; in test [12], 103%. In addition, the residual activity in test [13] is 86%; in test [14] it was 125%; in test [15], 113%; in test [16], 74%; in test [17], 96%; in test [18] it was 112%. In addition, the residual activity in test [19] came to 93%.
`N/C(=N\[N+](=O)[O-])N/N=C\c1ccc(-c2cccc([N+](=O)[O-])c2)o1`: the residual activity stood at 42% in test [2]; 67% in test [3]; 65% in [4]; 77% in test [5]; 83% in test [6]; 87% in [8]. Moreover, the residual activity in [10] turned out to be 97%; in test [11], 94%; in [12] it was 100%; in test [13] it was 91%; in test [14] it was 99%; in test [15], 78%. Also, the residual activity in test [16] was 97%; in [17] it was 99%; in test [18], 100%; in test [19] it was 82%.
In the case of `O=C1Nc2ccc3ncsc3c2/C1=C/c1c[nH]cn1`, the residual activity in test [2] was found to be 0%; in test [3] it was 22%; in test [4], 3%; in test [5] it was 46%; in test [6], 12%; in [7], 7%. Further, the residual activity is 1% in test [8]; 71% in test [1]; 25% in test [9]; 60% in test [11]; 63% in [12]; 20% in [13]. The residual activity in test [14] came to 4%; in [15] it was 1%; in test [20] it was 4%; in [16] it was 0%; in test [17], 64%; in [18], 26%. The residual activity in [19] stood at 32%.
On to `c1ccc(-c2n[nH]c3c2oc2ccccc23)cc1`, for which the residual activity was determined as 91% in test [1] and 99% in test [10].
Regarding `O=C1c2ccccc2-c2nc3nnnn3nc21`, the residual activity in test [2] amounted to 70%; in test [1], 107%; in test [9], 77%; in test [14], 101%; in test [15], 120%; in [20] it was 115%. Besides, the residual activity in test [16] was determined as 101%.
On to `CC(C)(C)n1nc(Cc2cccc3ccccc23)c2c(N)ncnc21`, for which, in [1], the residual activity stood at 108%.
For the molecule `CCn1cnc2c(Nc3cccc(Cl)c3)nc(N[C@@H]3CCCC[C@@H]3N)nc21`, the residual activity in test [2] was found to be 2%; in [3] it was 54%; in test [4] it was 11%; in test [5] it was 8%; in test [6] it was 0%; in test [7], 43%. Also, the residual activity in test [8] worked out at 7%; in test [1], 96%; in test [9], 66%; in [10], 91%; in [11] it was 68%; in [12], 74%. The residual activity came out at 24% in test [13]; 123% in test [14]; 119% in test [15]; 132% in [20]; 136% in test [16]; 81% in [18]. For the same molecule, the residual activity in [19] was 85%.
Regarding `COc1ccc(OC)c2c(=S)c3ccccc3[nH]c12`, the figures for the residual activity in test [1] and in test [10] were 94% and 98%, respectively.
With `CO[C@H]1[C@@H](OC)C[C@H](C)[C@@H](OC)C2=CC(=O)C=C(NC(=O)/C(C)=C/C=C/[C@H](OC)[C@@H](OC(N)=O)/C(C)=C/[C@@H]1C)C2=O`, the residual activity in [1] amounted to 70%; in [10] it was 97%.
Taken in the same sequence, the figures for `Nc1ccc2ncnc(NCCc3ccc(Oc4ccccc4)cc3)c2c1` were 104% and 105%.
Taken in the same sequence, the figures for `CCN(CC)CCCCN1c2ccccc2Oc2ccc(Cl)cc21` were 107% and 102%.
Taken in the same sequence, the figures for `O=c1c2ccccc2[nH]c(=S)n1CCN1CCC(=C(c2ccc(F)cc2)c2ccc(F)cc2)CC1` were 101% and 91%.
For `CCC(=O)Nc1ccc2ncnc(Nc3cccc(Br)c3)c2c1`, the residual activity in test [1] turned out to be 114%; in test [10], 97%.
On the same counts, the results for `Cn1sc(=O)n(Cc2ccccc2)c1=O` are 88% and 88%.
As to `CCCCc1c(-c2ccc(O)cc2)[nH]c2nccnc12`, the figures for the residual activity in [1] and in test [10] were 93% and 98%, respectively.
For the molecule `COc1cc2ncnc(Nc3ccc(Oc4ccccc4)cc3)c2cc1OC`, the residual activity in test [1] was 90%; in test [10], 93%.
Taken in the same sequence, the figures for `O=c1cc(N2CCNCC2)oc2c(-c3ccccc3)cccc12` were 81% and 102%.
Taken in the same sequence, the figures for `Cc1nc2cc3nc(-c4cccs4)cnc3cc2n1C` were 113% and 103%.
Consider `O=C(Nc1cccc(Nc2cc(Nc3cccc(C(F)(F)F)c3)ncn2)c1)C1CC1`, for which the residual activity in test [1] was 102%; in test [10], 98%.
Consider `CO[C@@H]1[C@H](N(C)C(=O)c2ccccc2)C[C@H]2O[C@]1(C)n1c3ccccc3c3c4c(c5c6ccccc6n2c5c31)C(=O)NC4`, for which the residual activity was determined as 82% in test [1] and 79% in test [10].
On the same counts, the results for `CCN(CC)CCNC(=O)c1c(C)[nH]c(/C=C2\C(=O)Nc3ccc(Cl)cc32)c1C` are 68% and 68%.
On the same counts, the results for `COc1ccc(CNc2nc(N(CCO)CCO)nc3c2ncn3C(C)C)cc1` are 89% and 95%.
Taken in the same sequence, the figures for `CN(C)c1ccc(/C=C2\C(=O)Nc3ccccc32)cc1` were 91% and 97%.
Turning to `CO[C@H]1C[C@@H]2CC[C@@H](C)[C@@](O)(O2)C(=O)C(=O)N2CCCC[C@H]2C(=O)O[C@H]([C@H](C)C[C@@H]2CC[C@@H](O)[C@H](OC)C2)CC(=O)[C@H](C)/C=C(\C)[C@@H](O)[C@@H](OC)C(=O)[C@H](C)C[C@H](C)/C=C/C=C/C=C/1C`, the residual activity was determined as 95% in test [1] and 89% in test [10].
As to `Nc1ncnc2c1c(-c1ccc(Oc3ccccc3)cc1)cn2C1CCCC1`, the residual activity in test [1] amounted to 103%; in test [10], 92%.
Taken in the same sequence, the figures for `O=C1NC(=O)c2c1c1c3ccccc3[nH]c1n1cncc21` were 83% and 82%.
On the same counts, the results for `NC(=O)c1ccc2[nH]c(-c3ccc(Oc4ccc(Cl)cc4)cc3)nc2c1` are 93% and 93%.
On the same counts, the results for `Nc1n[nH]c2nnc(-c3c(-c4ccccc4)nn4ccccc34)cc12` are 93% and 87%.
Turning to `CN(C)CCCn1cc(C2=C(c3c[nH]c4ccccc34)C(=O)NC2=O)c2ccccc21`, the residual activity in test [1] stood at 61%; in test [10], 87%.
On the same counts, the results for `COc1cc2ncnc(Nc3ccc(O)c(Br)c3)c2cc1OC` are 89% and 85%.
Turning to `CC(C)c1nn(-c2c(Cl)cccc2Cl)c2nc(Cc3ccc(OCCO)cc3)[nH]c(=O)c12`, the residual activity in test [1] came to 101%; in [10], 96%.
On the same counts, the results for `O=C(Nc1cccc(Nc2nccc(Nc3cccc(C(F)(F)F)c3)n2)c1)C1CC1` are 94% and 99%.
